# Source: PubChem BioAssay (Tox21)
# Records with an inconclusive call do not appear. Where a call stands in place of a potency, no number is given. Activity calls are given as the source filed them. The call rests on the fitted dose curve.
# Molecular target: Thyrotropin receptor (Homo sapiens) (UniProt P16473)
# Test: qHTS assay to identify small molecule agonists of the thyroid stimulating hormone receptor (TSHR) signaling pathway (AID 1224843); further: nearly all actives have a fitted effect of over 45% in size
# Conditions: TSHR-HEK293 cells, cAMP HTRF, agonist mode, 30 min; series mostly up to 92.4 µM
# Excerpt: National Center for Advancing Translational Sciences [NCATS]
# NIH Chemical Genomics Center [NCGC]
# U.S. Environmental Protection Agency [EPA]
# National Institutes of Environmental Health Sciences [NIEHS]
# National Toxicology Program [NTP]
# U.S. Food and Drug Administration [FDA]
# TSHR is the receptor for thyrotropin (thyroid stimulating hormone or TSH), a member of the glycoprotein hormone family. TSH is released by the anterior pituitary gland and is the main regulator of thyroid gland growth and development. Upon binding circulating thyrotropin, a G-protein signal cascade activates adenylyl cyclase and […] cAMP concentration is increased. cAMP is a key second messenger involved extensively in cellular signal transduction pathways associated with the majority of G-protein coupled receptors (GPCRs). The activation of these GPCRs by neurotransmitters, lipids, nucleotides, peptides and hormones results in the activation or the inhibition of plasma membrane-bound adenylate cyclase through heterotrimeric G-proteins. A cell-based TSHR assay was used to screen the Tox21 10K library for compounds that can modulate TSHR in agonist mode.
# Tox21 Assay Protocol Summary:
# TSHR-Hek293 cells were dispensed at 800 cells/4uL/well in 1536-well white plates using a Multidrop dispenser. […] The plates were incubated at room temperature for 30 min. 2.5 ul/well of cAMP-d2 and 2.5ul/well of anti-cAMP-cryptate was added respectively into the assay plates using a Flying Reagent Dispenser. After 1 hr incubation at room temperature, the fluorescence intensity in the plates was measured using an Envision plate reader. Each test compound was measured at 15 concentrations and in triplicates.
# Sequence of Thyrotropin receptor (Homo sapiens) (P16473 whole entry, looked up): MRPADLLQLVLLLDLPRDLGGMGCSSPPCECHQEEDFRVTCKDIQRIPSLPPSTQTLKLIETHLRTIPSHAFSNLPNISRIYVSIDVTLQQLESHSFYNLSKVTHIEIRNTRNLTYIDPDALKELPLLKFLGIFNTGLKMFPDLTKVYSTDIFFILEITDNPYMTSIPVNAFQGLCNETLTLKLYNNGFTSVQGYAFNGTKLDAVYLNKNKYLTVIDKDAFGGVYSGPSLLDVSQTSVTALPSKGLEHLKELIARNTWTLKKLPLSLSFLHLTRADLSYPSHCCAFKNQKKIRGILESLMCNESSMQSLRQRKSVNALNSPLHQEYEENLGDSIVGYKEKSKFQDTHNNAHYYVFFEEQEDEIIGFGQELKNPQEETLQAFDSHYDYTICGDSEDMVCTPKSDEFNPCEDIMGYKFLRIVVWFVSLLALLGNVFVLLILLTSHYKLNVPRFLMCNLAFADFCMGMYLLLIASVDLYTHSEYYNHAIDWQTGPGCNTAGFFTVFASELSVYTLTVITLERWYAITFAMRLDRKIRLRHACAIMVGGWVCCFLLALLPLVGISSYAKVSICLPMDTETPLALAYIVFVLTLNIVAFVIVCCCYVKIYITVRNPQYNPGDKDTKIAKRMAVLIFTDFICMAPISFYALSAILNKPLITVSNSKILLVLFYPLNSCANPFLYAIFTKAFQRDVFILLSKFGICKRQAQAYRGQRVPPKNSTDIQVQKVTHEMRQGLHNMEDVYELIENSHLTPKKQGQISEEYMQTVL
row,Structure (SMILES),Potency
1,OCCCCO,inactive
2,OCC(O)CCl (stereo not given),inactive
3,N#Cc1cccc(C#N)c1,inactive
4,N#Cc1ccccn1,inactive
5,Clc1cnc(Oc2ccc(Oc3ncc(Cl)cc3Cl)cc2)c(Cl)c1,inactive
6,O=P1(NCCCl)OCCCN1CCCl (stereo not given),inactive
7,[N-]=[N+]=CC(=O)OC[C@H](N)C(=O)O,inactive
8,C[C@H]1C(=O)O[C@@H]2CCN3CC=C(COC(=O)[C@](C)(O)[C@]1(C)O)[C@H]23,inactive
9,O=C(O)CCCc1ccc(N(CCCl)CCCl)cc1,inactive
10,C=C(C)C(=O)OCC(CC)CCCC (stereo not given),inactive
11,Cc1ccc(O)c(C)c1,inactive
12,OC[C@@H](O)[C@H]1O[C@@H]2O[C@H](C(Cl)(Cl)Cl)O[C@@H]2[C@H]1O,inactive
13,N#CN=C(N)N,inactive
14,CCNc1nc(Cl)nc(NC(C)C)n1,inactive
15,CCSC(=O)N1CCCCCC1,inactive
16,O=[N+]([O-])c1ccc(Cl)c(Cl)c1,inactive
17,Cc1cc(O)ccc1Cl,inactive
18,O=C(O)c1cc(Oc2ccc(C(F)(F)F)cc2Cl)ccc1[N+](=O)[O-],inactive
19,CNC(=O)O/N=C(\SC)C(=O)N(C)C,inactive
20,CNCC(O)c1ccc(O)cc1 (stereo not given),inactive

row,Structure (SMILES),Potency
1,Oc1ccc(Cl)cc1,inactive
2,CC[N+](=O)[O-],inactive
3,CNC(=O)Oc1cccc2ccccc12,inactive
4,Nc1cccc(Cl)c1,inactive
5,CC(C)CCCCCCOC(=O)c1ccccc1C(=O)OCCCCCCC(C)C,inactive
6,CCCCC(CC)C(=O)Cl (stereo not given),inactive
7,COP(=S)(OC)SCN1C(=O)c2ccccc2C1=O,inactive
8,OCc1ccco1,inactive
9,Nc1cc(Cl)cc(Cl)c1,inactive
10,COC(C)(C)CCCC(C)C/C=C/C(C)=C/C(=O)OC(C)C (stereo not given),inactive
11,C=CC(=O)OCCCCCC(C)C,inactive
12,CN(C)NC(=O)CCC(=O)O,inactive
13,Oc1c(Br)cc(Br)cc1Br,inactive
14,Cc1cccc(N)c1C,inactive
15,Cl[C@H]1OCCO[C@@H]1Cl,inactive
16,O=C(O)COc1ccccc1,inactive
17,CCOP(=S)(OCC)Oc1ccc([N+](=O)[O-])cc1,inactive
18,ClCCOCCCl,inactive
19,COc1nc(NC(C)C)nc(NC(C)C)n1,inactive
20,CCOP(=S)(OCC)Oc1cc(C)nc(C(C)C)n1,inactive
